# Results reported in PubChem BioAssay (EPA / NIEHS).
# “And” between values parts separate entries of the source, which are not always exact repeats. Identical values can stand only once. Inconclusive results are not listed. More than one record can exist for a structure, and the calls need not agree. The source made the active and inactive calls. The calls were made as follows: active = hit-call score of the fitted dose curve at least 0.9, where 1 is the maximum; inconclusive = response in the unintended direction; inactive = score below 0.9.
# Columns and labels:
# [1] = molecular target: Estrogen receptor (Homo sapiens) (UniProt P03372); test: OT_ER_ERaERa_0480: Odyssey Thera (OT) 8-hour HEK293T Protein-Complementation Assay for Estrogen Receptor-alpha/-alpha Homodimer (AID 2283351);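 also: rise in fluorescence from reassembled reporter fragments on ERα LBD homodimer in nucleus or whole cell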
# In short: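 HEK293T cells stably expressing a PCA pair of ER alpha LBD (residues 310-547) were dosed for 8 hours. The gain in fluorescence intensity, nuclear for agonists and whole-cell for antagonists, was measured by laser scanning cytometry against DMSO vehicle.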
# [2] = molecular target: Estrogen receptor (Homo sapiens) + Estrogen receptor beta (Homo sapiens) (UniProt P03372+Q92731); test: OT_ER_ERaERb_0480: Odyssey Thera (OT) 8-hour HEK293T Protein-Complementation Assay for Estrogen Receptor-alpha/-beta Heterodimer (AID 2283352)
# In short: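 HEK293T cells expressing ER-alpha/ER-beta LBD fusions to complementary reporter fragments were dosed with compound for 8 hours. Heterodimer formation was read as increased nuclear (agonist) or nuclear plus cytoplasmic (antagonist) mean fluorescence intensity versus DMSO vehicle.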
# [3] = molecular target: bovine Estrogen Receptor (ER), ESR1 (gene 407238) (UniProt P49884); test: NVS_NR_bER: NovaScreen (NVS) Nuclear Receptor Binding Assay for bovine Estrogen Receptor (ER) (AID 2283345);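 also: actives lower the bound radioligand count which means they displace the ER ligand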
# In short: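 Bovine uterine membranes; tritiated or iodinated radioligand; competitive displacement; 18 h; scintillation read; DMSO negative control; 25 uM duplicates, then concentration series for actives.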
# [4] = molecular target: chimpanzee Androgen Receptor (AR), AR (gene 747460) (UniProt O97775); test: NVS_NR_cAR: NovaScreen (NVS) Nuclear Receptor Binding Assay for chimpanzee Androgen Receptor (AR) (AID 2283346);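 also: radioligand displacement from AR measured by scintillation counting in a cell-free assay; a loss of bound radioligand signal versus DMSO counts as binding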
# In short: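 Radioligand binding to chimpanzee AR expressed in Sf9/Sf21 cells, cell-free, measured 72 h after dosing by lysate-based scintillation counting. Loss of signal vs DMSO; initial duplicate screen at 25 uM, actives retested in concentration series.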
# [5] = molecular target: Estrogen receptor (Homo sapiens) (UniProt P03372); test: NVS_NR_hER: NovaScreen (NVS) Nuclear Receptor Binding Assay for human Estrogen Receptor (ER) (AID 2283348)
# In short: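 MCF7-derived receptor extract, radiolabelled ligand, competitive displacement. Read: scintillation counts at 18 h. DMSO = negative control/baseline. Primary 25 uM duplicate; follow-up concentration–response.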
# [6] = molecular target: Androgen Receptor/SRC-1 Co-activator, AR (gene 367) (UniProt P10275); test: OT_AR_ARSRC1_0960: Odyssey Thera (OT) 16-hour HEK293T Protein-Complementation Assay for Androgen Receptor/SRC-1 Co-activator (AID 2283353);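 also: actives raise the signal above DMSO so potency reflects increased AR and SRC-1 complex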
# In short: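 Endpoint is gain-of-signal N/C fluorescence ratio in the 488 nm channel versus DMSO, from at least 400 cells per image, measured 16 h post-dosing. Cells: HEK293T stably carrying split-Venus AR/SRC-1 complementation constructs.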
# [7] = molecular target: human Peripheral-type Benzodiazepine Receptor (PBR), TSPO (gene 706) (UniProt P30536); test: NVS_MP_hPBR: NovaScreen (NVS) Membrane Protein Assay for human Peripheral-type Benzodiazepine Receptor (PBR) (AID 2283331);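 also: hits reduce radioligand binding relative to DMSO baseline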
# In short: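 Cell-free radioligand displacement, human colonic membranes, 1 h exposure. Filter radiodetection read-out. Single-concentration duplicates (25 uM), then concentration-response for actives; DMSO negative control.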
# [8] = molecular target: rat Peripheral-type Benzodiazepine Receptor (PBR), Tspo (gene 24230) (UniProt P16257); test: NVS_MP_rPBR: NovaScreen (NVS) Membrane Protein Assay for rat Peripheral-type Benzodiazepine Receptor (PBR) (AID 2283335)
# In short: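 Competitive displacement of specific radioligand from rat kidney membrane PBR, read by filtration and scintillation after 1 h. Compounds first tested at 25 uM in duplicate, then in concentration series; signal loss relative to DMSO.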
# [9] = NVS_IC_rCaBTZCHL: NovaScreen (NVS) Ion Channel Assay for Calcium Channel, Type L, Benzothiazepine Site (CaBTZCHL) (AID 2283337)
# In short: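 Rat cortical membrane preparation incubated 1.5 h with compound and benzothiazepine-site radioligand; loss of filter-bound counts versus DMSO marks displacement. Initial duplicate testing at 25 uM, actives followed up in concentration series.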
# [10] = molecular target: human Androgen Receptor (AR), AR (gene 367) (UniProt P10275); test: NVS_NR_hAR: NovaScreen (NVS) Nuclear Receptor Binding Assay for human Androgen Receptor (AR) (AID 2283332)
# In short: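 LnCAP cell-free extract; radioligand displacement read by scintillation counting after 20 h. Primary screen single concentration 25 uM in duplicate, actives then run as concentration series; loss-of-signal fitted relative to DMSO baseline.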
# Sequence of chimpanzee Androgen Receptor (AR), AR (gene 747460) (O97775 whole entry, looked up): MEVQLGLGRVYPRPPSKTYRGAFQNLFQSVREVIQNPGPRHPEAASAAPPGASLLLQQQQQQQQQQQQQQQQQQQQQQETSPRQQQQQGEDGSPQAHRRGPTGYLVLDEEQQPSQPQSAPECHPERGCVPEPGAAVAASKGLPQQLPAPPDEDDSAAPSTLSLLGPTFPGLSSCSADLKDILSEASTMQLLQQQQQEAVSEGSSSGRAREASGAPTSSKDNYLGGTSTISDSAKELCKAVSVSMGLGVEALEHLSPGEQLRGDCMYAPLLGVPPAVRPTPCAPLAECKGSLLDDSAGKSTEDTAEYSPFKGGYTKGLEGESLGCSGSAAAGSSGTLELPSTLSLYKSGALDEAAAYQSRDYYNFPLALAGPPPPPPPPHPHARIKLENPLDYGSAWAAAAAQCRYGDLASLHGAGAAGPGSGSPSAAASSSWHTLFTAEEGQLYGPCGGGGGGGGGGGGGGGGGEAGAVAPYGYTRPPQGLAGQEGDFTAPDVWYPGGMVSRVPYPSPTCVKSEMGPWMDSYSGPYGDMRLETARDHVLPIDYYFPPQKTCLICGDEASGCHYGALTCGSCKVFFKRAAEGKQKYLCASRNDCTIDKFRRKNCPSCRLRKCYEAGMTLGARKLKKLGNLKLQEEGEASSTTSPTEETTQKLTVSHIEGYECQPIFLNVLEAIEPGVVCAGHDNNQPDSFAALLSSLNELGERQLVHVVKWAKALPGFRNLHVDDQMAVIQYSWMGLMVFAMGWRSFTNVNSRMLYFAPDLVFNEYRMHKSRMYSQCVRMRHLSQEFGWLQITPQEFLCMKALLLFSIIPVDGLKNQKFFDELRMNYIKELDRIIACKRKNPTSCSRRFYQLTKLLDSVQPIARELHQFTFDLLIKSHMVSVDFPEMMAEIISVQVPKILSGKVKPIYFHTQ
# Sequence of bovine Estrogen Receptor (ER), ESR1 (gene 407238) (P49884 whole entry, looked up): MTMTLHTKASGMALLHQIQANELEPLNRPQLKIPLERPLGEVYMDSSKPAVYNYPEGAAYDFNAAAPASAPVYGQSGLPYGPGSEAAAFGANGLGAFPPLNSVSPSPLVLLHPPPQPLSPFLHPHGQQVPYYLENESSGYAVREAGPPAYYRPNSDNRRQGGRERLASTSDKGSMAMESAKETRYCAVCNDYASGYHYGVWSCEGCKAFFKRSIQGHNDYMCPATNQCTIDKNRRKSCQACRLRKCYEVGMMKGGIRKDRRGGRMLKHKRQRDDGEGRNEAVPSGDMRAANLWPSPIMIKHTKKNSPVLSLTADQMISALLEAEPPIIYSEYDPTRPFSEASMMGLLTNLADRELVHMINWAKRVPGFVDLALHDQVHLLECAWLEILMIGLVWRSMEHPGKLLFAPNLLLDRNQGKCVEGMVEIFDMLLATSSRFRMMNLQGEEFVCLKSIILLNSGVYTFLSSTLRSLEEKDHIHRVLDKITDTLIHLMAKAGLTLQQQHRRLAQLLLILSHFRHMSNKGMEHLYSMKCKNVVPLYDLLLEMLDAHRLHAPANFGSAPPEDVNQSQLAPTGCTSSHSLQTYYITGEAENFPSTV
# Sequence of Estrogen receptor (Homo sapiens) + Estrogen receptor beta (Homo sapiens) (P03372 whole entry, looked up, the tested form may be a part): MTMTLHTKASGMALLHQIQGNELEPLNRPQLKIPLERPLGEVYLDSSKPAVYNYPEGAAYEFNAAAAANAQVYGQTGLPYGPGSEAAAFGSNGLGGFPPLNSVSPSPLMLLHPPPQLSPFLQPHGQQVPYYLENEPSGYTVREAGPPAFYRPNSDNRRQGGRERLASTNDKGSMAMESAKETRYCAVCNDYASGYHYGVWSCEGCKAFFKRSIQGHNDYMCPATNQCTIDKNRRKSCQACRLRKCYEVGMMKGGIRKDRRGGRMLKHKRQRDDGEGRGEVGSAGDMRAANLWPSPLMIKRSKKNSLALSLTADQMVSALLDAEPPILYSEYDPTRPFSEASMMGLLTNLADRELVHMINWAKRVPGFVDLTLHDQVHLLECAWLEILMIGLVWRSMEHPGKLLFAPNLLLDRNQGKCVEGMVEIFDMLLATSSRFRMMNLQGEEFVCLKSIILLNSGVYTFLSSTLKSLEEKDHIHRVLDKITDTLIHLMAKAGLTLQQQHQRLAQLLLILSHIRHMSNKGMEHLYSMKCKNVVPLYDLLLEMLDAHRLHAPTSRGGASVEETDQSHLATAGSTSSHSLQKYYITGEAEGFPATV
# Sequence of Estrogen receptor (Homo sapiens) + Estrogen receptor beta (Homo sapiens) (Q92731 whole entry, looked up, the tested form may be a part): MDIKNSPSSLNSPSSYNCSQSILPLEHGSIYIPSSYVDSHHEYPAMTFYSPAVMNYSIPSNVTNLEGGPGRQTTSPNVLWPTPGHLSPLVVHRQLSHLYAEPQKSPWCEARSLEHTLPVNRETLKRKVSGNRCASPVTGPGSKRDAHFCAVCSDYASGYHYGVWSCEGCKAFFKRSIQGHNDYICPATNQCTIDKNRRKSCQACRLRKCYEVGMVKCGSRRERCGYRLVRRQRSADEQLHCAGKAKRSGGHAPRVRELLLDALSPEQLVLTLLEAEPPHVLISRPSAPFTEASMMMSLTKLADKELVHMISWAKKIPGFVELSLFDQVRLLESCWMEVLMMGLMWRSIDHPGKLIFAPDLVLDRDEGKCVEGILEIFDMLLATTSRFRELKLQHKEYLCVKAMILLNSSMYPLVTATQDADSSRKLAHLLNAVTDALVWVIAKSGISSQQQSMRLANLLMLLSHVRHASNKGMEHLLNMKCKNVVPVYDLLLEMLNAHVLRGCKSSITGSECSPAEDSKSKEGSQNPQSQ
# Sequence of Estrogen receptor (Homo sapiens) (P03372 whole entry, looked up, the tested form may be a part): as the sequence (P03372 whole entry, looked up, the tested form may be a part) above
# Sequence of Androgen Receptor/SRC-1 Co-activator, AR (gene 367) (P10275 whole entry, looked up): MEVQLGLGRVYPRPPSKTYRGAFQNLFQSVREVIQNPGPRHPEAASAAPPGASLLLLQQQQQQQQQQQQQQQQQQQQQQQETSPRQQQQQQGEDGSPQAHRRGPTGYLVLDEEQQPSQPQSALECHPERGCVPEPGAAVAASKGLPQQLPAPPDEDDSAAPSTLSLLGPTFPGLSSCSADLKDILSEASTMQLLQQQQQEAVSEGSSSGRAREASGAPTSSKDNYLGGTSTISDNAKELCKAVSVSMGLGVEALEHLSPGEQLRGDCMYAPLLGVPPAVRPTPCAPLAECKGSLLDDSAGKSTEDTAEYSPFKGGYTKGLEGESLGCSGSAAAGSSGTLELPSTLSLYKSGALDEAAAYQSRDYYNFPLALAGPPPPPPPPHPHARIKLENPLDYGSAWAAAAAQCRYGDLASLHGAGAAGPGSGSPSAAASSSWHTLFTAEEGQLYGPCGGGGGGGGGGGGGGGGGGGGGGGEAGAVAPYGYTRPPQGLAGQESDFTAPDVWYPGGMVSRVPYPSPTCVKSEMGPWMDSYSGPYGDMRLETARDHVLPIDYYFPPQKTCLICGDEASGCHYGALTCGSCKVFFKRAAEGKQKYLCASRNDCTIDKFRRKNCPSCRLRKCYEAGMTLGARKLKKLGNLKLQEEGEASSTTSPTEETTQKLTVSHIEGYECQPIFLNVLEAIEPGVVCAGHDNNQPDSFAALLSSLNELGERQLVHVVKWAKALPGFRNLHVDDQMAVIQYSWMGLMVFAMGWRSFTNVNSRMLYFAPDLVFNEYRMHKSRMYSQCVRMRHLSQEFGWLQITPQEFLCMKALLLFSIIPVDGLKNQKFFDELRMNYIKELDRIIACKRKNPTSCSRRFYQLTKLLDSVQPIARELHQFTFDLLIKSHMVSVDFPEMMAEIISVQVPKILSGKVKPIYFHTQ
# Sequence of rat Peripheral-type Benzodiazepine Receptor (PBR), Tspo (gene 24230) (P16257 whole entry, looked up): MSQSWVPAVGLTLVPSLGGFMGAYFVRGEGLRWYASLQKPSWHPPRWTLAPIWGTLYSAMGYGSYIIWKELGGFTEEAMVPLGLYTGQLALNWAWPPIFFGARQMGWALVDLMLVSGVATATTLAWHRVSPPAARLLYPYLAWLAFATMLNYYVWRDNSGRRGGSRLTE
# Sequence of human Peripheral-type Benzodiazepine Receptor (PBR), TSPO (gene 706) (P30536 whole entry, looked up): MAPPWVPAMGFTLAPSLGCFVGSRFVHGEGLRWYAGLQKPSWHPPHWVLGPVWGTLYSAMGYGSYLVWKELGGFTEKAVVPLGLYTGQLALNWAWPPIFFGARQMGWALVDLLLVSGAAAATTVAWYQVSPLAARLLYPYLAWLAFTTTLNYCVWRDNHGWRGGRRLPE
# Sequence of human Androgen Receptor (AR), AR (gene 367) (P10275 whole entry, looked up): as the sequence (P10275 whole entry, looked up) above
smiles,measurement,setting,value
C1COCCN1,outcome,[1],inactive
same,outcome,[2],inactive
c1ccc(B(c2ccccc2)c2ccccc2)cc1,outcome,[3],inactive
same,AC50,[4],17.5 µM (active)
same,AC50,[5],13.9 µM (active)
same,AC50,[1],55.7 µM (active)
CC/C=C\CCOC(C)=O,outcome,[1],inactive
same,outcome,[2],inactive
Cc1cc(C)cc(O)c1,outcome,[5],inactive
same,outcome,[1],inactive
same,outcome,[2],inactive
[Co],outcome,[1],inactive
same,outcome,[2],inactive
same,outcome,[6],inactive
CCCCCCCCCCCCCCCC[N+](C)(C)Cc1ccccc1,AC50,[7],41.3 µM (active)
same,AC50,[8],9.82 µM (active)
same,outcome,[3],inactive
same,outcome,[5],inactive
Nc1ccc(Oc2cccc(Oc3ccc(N)cc3)c2)cc1,AC50,[8],13.3 µM (active)
CC(CCl)OP(=O)(OC(C)CCl)OC(C)CCl (centres undefined),AC50,[7],23.8 µM (active)
same,AC50,[8],4.23 µM (active) and 14.6 µM (active)
same,outcome,[1],inactive
same,outcome,[2],inactive
CCCCC(CC)COP(=O)(O)OCC(CC)CCCC (centres undefined),outcome,[5],inactive
same,outcome,[1],inactive
CCCCCCOC(=O)c1ccccc1O,outcome,[1],inactive
same,AC50,[2],60.2 µM (active)
same,outcome,[6],inactive
CC(Cc1ccc(O)c(O)c1)C(C)Cc1ccc(O)c(O)c1 (centres undefined),AC50,[8],6.77 µM (active)
same,AC50,[3],11.1 µM (active)
same,AC50,[5],0.705 µM (active)
same,AC50,[1],11.9 µM (active)
same,AC50,[2],2.42 µM (active)
C#C[C@]1(O)CC[C@H]2[C@@H]3CCc4cc(OC)ccc4[C@H]3CC[C@@]21C,AC50,[3],0.0305 µM (active)
same,AC50,[4],3.99 µM (active)
same,AC50,[5],0.00229 µM (active)
same,outcome,[5],inactive
same,AC50,[1],9.95 µM (active)
CNC(=S)NC,outcome,[1],inactive
same,outcome,[6],inactive
CN(C)Cc1ccccc1O,outcome,[5],inactive
same,outcome,[1],inactive
same,outcome,[2],inactive
same,outcome,[6],inactive
CC(C)OC(=O)c1ccccc1C(=O)OC(C)C,AC50,[7],11.5 µM (active)
same,AC50,[8],9.08 µM (active)
same,AC50,[1],62.8 µM (active)
O=C(OCCOCCOCCOC(=O)c1ccccc1)c1ccccc1,AC50,[7],9.76 µM (active)
same,outcome,[1],inactive
same,outcome,[2],inactive
CCCCOCCOCCOC(=O)CCCCC(=O)OCCOCCOCCCC,outcome,[7],inactive
OC[C@@H](O)[C@@H](O)[C@H](O)[C@@H](O)CO,outcome,[1],inactive
CCCCCCOC(=O)c1ccccc1,outcome,[1],inactive
same,outcome,[2],inactive
CCN(CC)c1ccc2c(C)cc(=O)oc2c1,AC50,[7],4.66 µM (active)
same,AC50,[8],3.32 µM (active)
same,outcome,[3],inactive
same,AC50,[4],5 µM (active)
C(=C(c1ccccc1)c1ccccc1)c1ccccc1,outcome,[3],inactive
same,outcome,[5],inactive
same,AC50,[1],5.6 µM (active)
same,AC50,[2],9.47 µM (active)
O=S(=O)(O)c1ccc2ccccc2c1,outcome,[1],inactive
CCCCOc1ccc(N)cc1,outcome,[1],inactive
same,outcome,[2],inactive
Oc1ccc(Nc2ccccc2)cc1,outcome,[9],inactive
same,AC50,[3],25 µM (active)
same,AC50,[5],8.86 µM (active)
Nc1ccc([N+](=O)[O-])cc1O,outcome,[3],inactive
same,outcome,[5],inactive
CCN(Cc1cccc(S(=O)(=O)O)c1)c1ccc(C(=C2C=CC(=[N+](CC)Cc3cccc(S(=O)(=O)O)c3)C=C2)c2ccc(O)cc2S(=O)(=O)[O-])cc1,AC50,[4],13.2 µM (active)
same,outcome,[1],inactive
same,outcome,[2],inactive
Cc1ccc(S(=O)(=O)NCl)cc1,outcome,[1],inactive
CC(=O)Nc1ccc(N=Nc2cc(C)ccc2O)cc1,AC50,[7],2.21 µM (active)
same,AC50,[10],31.4 µM (active)
same,outcome,[4],inactive
COC(=O)C1CCC(C(=O)OC)CC1 (centres undefined),outcome,[1],inactive
same,outcome,[2],inactive
CCCCCCC(C)OC(=O)CCCCC(=O)OC(C)CCCCCC (centres undefined),AC50,[7],10.2 µM (active)
same,outcome,[4],inactive
same,outcome,[1],inactive
same,outcome,[2],inactive
same,outcome,[6],inactive
